Pf Dd2 inh: inhibitors of Plasmodium falciparum Dd2 growth; AID 1347417; P. falciparum Dd2 growth, SYBR Green, 72 h; Potency, µM (series often up to 28.9 µM), for inactives: at the highest dose activity, negative = inhibition, most hits filed as inhibitors; actives 4.3% (n = 120,000); active means well fitted inhibition curve with a large enough effect;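 further: plate controls were DMSO vehicle for no effect and reference drug for full effect; nearly all actives have a fitted effect of over 65% in size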
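Readout: SYBR Green fluorescence, 485 nm excitation, 535 nm emission, after ~16 h lysis at 37C. Before that, Dd2-infected red cells (2.5% hematocrit) grew 72 h with compound, 29 uM top final concentration.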
* marks the source's active call; other numbers are inactive results; i = inactive; [ ] = another dose, or the depositor's remark. Many of the other results were omitted from the sample, so hits are more common in it than they were. Potency means the concentration at half of the fitted maximal effect.

SMILES	Pf Dd2 inh
Cc1cnc(C2CCOCC2)n1CCN	-5%
CCOc1ccc(/C=C/c2nc3ccccc3n2S(=O)(=O)c2ccc(Br)cc2)cc1	11µM*
Cc1cn2nnc(C(=O)NC(C)CCc3ccccc3)c2c(=O)[nH]1 (stereo not drawn)	i
CC[C@@H](NC(=O)c1cc(S(N)(=O)=O)ccc1C)C1CC(O)C1 (stereo partly drawn)	-8%
Cc1nn(C)c2nc(-c3ccccn3)nc(NCC(c3ccco3)N(C)C)c12 (stereo not drawn)	8.9µM*
Cc1ccc(CNC(=O)c2ccc3nc(N4CCCCC4)sc3c2)cc1	-8%
COc1cccc(CN2CCOCCNC(=O)CC2)c1	-12%
O=C(NCC1CN(C(=O)Cc2cccc(OC(F)(F)F)c2)CC12CN(c1ccccc1)C2)Nc1ccccc1 (stereo not drawn)	-9%
O=C1Nc2ccccc2O[C@H]2C[C@@H]1N(C(=O)c1ccc(Cl)cc1)C2	-3%[44.1 µM]
CCc1ccc(NS(=O)(=O)c2ccc3[nH]cc(C(=O)NCCc4ccccc4)c(=O)c3c2)cc1	-13%
CN(C)S(=O)(=O)N1CCCC(C(=O)Nc2cccc(-n3cccn3)c2)C1 (stereo not drawn)	-24%
COc1cc(OC)c(-c2c(-c3ccccc3)ncn2CCF)cc1OC	10µM*
CCOc1ccccc1NC(=O)N1CC(C)Oc2ccc(Cl)cc21 (stereo not drawn)	15%
c1ccc(-c2cc3c(cn2)CN(Cc2ccc4[nH]ccc4c2)CCN3)cc1	6.3µM*
CCOc1ccccc1NC(=O)Cn1c(N2CCN(c3ccccc3)CC2)nc(C)cc1=O	5.6µM*
CN(C)C[C@@H]1CN(C)C[C@H]1NC(=O)Cc1cccc(F)c1	-7%
CCCc1ccc2oc(C(=O)NCCc3nncn3CC)c(C)c2c1	-21%
COc1cc2c(cc1OC)C(COc1ccccc1OC)N(C(=O)c1ccc(S(=O)(=O)N3CCCC3)cc1)CC2 (stereo not drawn)	11µM*
CC(C)n1cncc1CN1CCC2(CCCO2)CCC1=O (stereo not drawn)	3%
O=C(C1CC1)N1CCC(O)(c2csc(CN3CCc4ccccc4C3)n2)CC1	-27%[44.1 µM]
O=C1NC2(Cc3ccccc31)CN(C(=O)C1CCCCC1)C2	11%
N#Cc1c(C(F)(F)F)cc(-c2ccc(F)cc2)nc1SCC(=O)Nc1ccccc1	-1%
c1ccc(-c2cc3c(cn2)CN(Cc2c[nH]c4ccccc24)CCN3)cc1	7.9µM*
Cc1ccc(CNC(=O)N2CCCCC2c2nc(C3CC3)n[nH]2)cc1 (stereo not drawn)	-3%
Cc1ccc(CNC(=O)Cn2c(=O)c(-c3noc(C)n3)c3n(c2=O)CCCCC3)cc1	i
SMILES	Pf Dd2 inh
COc1ccc(S(=O)(=O)N2CCCC(Cc3nncn3C)C2)cc1 (stereo not drawn)	i
CCN(C(=O)Cn1cccc1-c1nc(-c2ccc(OC)c(F)c2)no1)c1ccccc1	i
O=C(Nc1ccccc1)Nc1ccc(-c2nnc3n2CCCC3)cc1	31%
COc1cccc(Nc2cc3c(cn2)CN(Cc2cccnc2)CCN3)c1	-15%[44.1 µM]
CNC(=O)[C@@H]1CN(C(=O)c2ccc3c(c2)OCO3)C[C@H]1c1nc(COC)no1	-22%
CCC[C@H]1CN(S(=O)(=O)c2ccc(CC)s2)C[C@@H]1N	-21%
CCCc1cc(C(=O)N2C[C@@H](CN3CCOCC3)[C@@H](CO)C2)n[nH]1	-4%
CCCNC(=O)C(NC(=O)c1cccc(OC)c1)C1CCN(C(=O)c2cccc(F)c2)CC1 (stereo not drawn)	i
COc1ccc(C2(C(=O)N3CCC(n4cc(-c5nc(C)no5)nn4)CC3)CC2)cc1	3.2µM*
Cc1noc(C)c1-c1cnc2[nH]cc(CC(N)=O)c2c1	-8%[44.1 µM]
CCCc1nc2sc3c(N4CCCCC4)ncnc3c2c2c1CCCC2	24%
CN(C)c1ccc(CN2CCC(Oc3ccc(Cl)cc3)(C(=O)O)CC2)cn1	18%
COc1ccccc1CNC(=O)[C@H]1CN2CCC1C[C@@H]2Cn1cc(CN(C)C)nn1 (stereo partly drawn)	-13%[44.1 µM]
C[S+](=O)([O-])N1CC2(CCN(Cc3ccc(Cl)cc3)CC2)Cc2ccccc21	-29%
O=C(N[C@@H]1CN(Cc2cccc(F)c2)C[C@H]1CO)c1ccccc1	i
Cc1cc(CNC(=O)c2cc(C(C)C)n3ncnc3n2)c2[nH]c(C)c(C)c2c1	8.9µM*
CN1C(=O)CS(=O)(=O)C12CCN(C(=O)c1cc(F)ccc1F)CC2	9%
COC(=O)[C@@H](C)NC(=O)[C@H]1CN(C(=O)c2ccc(N(C)C)cc2)CCN1S(C)(=O)=O	28%
O=C(NCCc1ccncc1)c1cccc2c1CCN2C(=O)Nc1ccc(F)cc1	i
COc1ccc(NC(=O)CC2C(=O)N(c3ccc(OC)cc3)C(=O)N2C2CCCCC2)cc1 (stereo not drawn)	i
